We go through 40 sequences from the supplement of paper PMC6555819.

The first experiment has as its system RARb homodimer (NR concentration 270 nM). In words: PBM binding z-score (relative to random genomic background probes); higher = stronger binding; sequences stand for … in GC…GCGATTGACAGCGTAGAATGAAGG
The procedure, abridged: (§1)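 Ligand-free nuclear receptor dimers were applied to custom Agilent 4×180K protein-binding microarrays whose double-stranded probes carried direct-repeat seeds, single-nucleotide variants, half-site ablations and random human genomic background sequences in 34-nt variable regions. Incubation lasted 1 h. Binding z-scores were computed against the random background probes from regression-normalized fluorescence.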
TCTATTAGTTGAAGGGCAACCAACGAGTCCGTTT: the PBM binding z-score stood at 1.4.
Same read-out and setting: then TAGCCTAGGTCATATCGGGCCAGTATACGCTATA, with 2.44; and TTACCAAGGTGAAGGACGTTGATCCCTCTGTAGA, with 0.644.
With AGTCAAAGTTTAGGACGAGGTAACGTAAAGCACG, the PBM binding z-score turned out to be 0.774.
On to CGTCCAAGGTCAAAGGGCAGTGAAGAGATGACGG, for which the PBM binding z-score is 4.39.
The same measure, in the same setting: then CCTACTGGGACAAAGGTCATTGATTCCAATGCTC, with 4.66.
Turning to CAAACTGGGTCACGAAAGGTCAAAGTCGAATGAC, the PBM binding z-score came out at 5.73.
Same read-out and setting: then CGTCCAAGGTTAATGCTAGGTCAGTGAAAGCATT, with 3.14.
ACTAGTTGGTCAGTTGAGGTCACACACAATTCGG gave a PBM binding z-score of 4.23.
The sequence CAAACTAGGACAAGGTCAAAGTCGGTTTGTGCCA gave a PBM binding z-score of 3.66.
Still for that read-out and setting: the figure for ACTTTCGGGTCAACGAGGTTATAGCACGCGTATA is 3.85; for ACAGACAGGGGATGAAGGTAACTCAGGCTATCAT it is 0.714; for AGAATGAGGTTATACGAAGATCAGGGAAGAAAGT it is 0.559.
Still for that read-out and setting: the figure for GCTAGCAGGCCATTTGGGTCACTCAATGACGGGC is 2; for TCATATAGATAAATGCTAGGTGAAAGTCCGATCT it is 0.00895; for TAGCCTAGGTCATTGGGCCTGTATAGTACGCATC it is 2.84.
The same measure, in the same setting: then AATGCAGGGTCATCGTAGGCCAGAGTACGCACAG, with 3.56; and CCTTACGGGTCACTGACAGGTTGTAGCATTTGGA, with 3.13.

The subject of the next experiment is RARg:RXRa (NR concentration 270 nM, RXRa partner concentration 90 nM). Described as above. The method in brief:
as §1
ACTATTAGTTGAGACGAGGGCAACAGATAGGTTG gave a PBM binding z-score of 0.793.
The same measure, in the same setting: then CCTACTGGCCCAAAGGTCATTGATTCCAATGCTC, with 4.89.
The same measure, in the same setting: then CCTATTAGTTGACCATAAGGGCAACAGAAGCTCG, with 1.46; and GATACAGGGTTAGCTAGAGGCCAGAGTATGGAAA, with 3.12; and CCTTACGGGTCACTCCAGGTTATAGCGTCGGAGT, with 4.55.
The same measure, in the same setting: then CCTTACGGGTCACTAACAGGTTATAGCATTTGGA, with 5.31; and TCTAGTAGATCAAGCAGGTTAAGAAAGCCTGAGT, with -0.256.
As for GCGACTGGGGCATCAGGAGGTTACCATAACTTAA, the PBM binding z-score turned out to be 2.07.
On the same count and under the same terms, then CCGACTGTGGCAAAGGTTACCATACTCAGTACGA, with 2.04.
Still for that read-out and setting: the figure for CGTCCAAGGTCAAGGTCAGTGCAAGAGACTCGAA is 6.95; for CCTACTGGGCCAAAGGTTATTGATTCCAATGCTC it is 2.07; for ATCTCTAGGTAATACTCAGTTCAGTGAAGAACGC it is 0.732.
Same read-out and setting: the figure for CCTACTGGGCCAAGGGTCATTGATTCCAATGCTC is 3.67.
Consider ATAAGTAGGTTAAGGGTCATTCAGGTTGGTTCGC, for which the PBM binding z-score turned out to be 4.8.
Consider GGAACGAGGGCATTCGACTTGATAGCATGGCGAT, for which the PBM binding z-score turned out to be 1.11.
Same read-out and setting: the figure for GGAACGAAGGCAAAGTTGATAGCATCTGTCGACG is -0.275; for CGACCTAGGTCAAGGACAGTGAATCTCCGCACGC it is 4.65; for CCGACTGGGGCATAGGTTACCATACTCAGTACGA it is 0.922.
Still for that read-out and setting: the figure for TCATATAGGTATATGCTAGGTGAAAGTCCGATCT is 0.291.
The same measure, in the same setting: then TCTTGTAGATCAAAGTTTAAGAAAGCCGAAGCCT, with 0.16.
With CCTATTAGTTGACCAGAAGGGCAACCGAAGCTCG, the PBM binding z-score was determined as 1.45.
The same measure, in the same setting: the figure for TCGAGTAGGTTAGGGGCATTAAGAATGGCGTCGA is 0.329.
On the same count and under the same terms, the figure for TCTATTAGTTGAAGGGCAACCAACGAGTCCGTTT is 0.447; for TAGCCTAGGTCATATCGGGCCAGTATACGCTATA it is 3.33; for TTACCAAGGTGAAGGACGTTGATCCCTCTGTAGA it is 0.43.
The sequence AGTCAAAGTTTAGGACGAGGTAACGTAAAGCACG showed a PBM binding z-score of 0.936.
CGTCCAAGGTCAAAGGGCAGTGAAGAGATGACGG: the PBM binding z-score stood at 6.57.
The sequence CCTACTGGGACAAAGGTCATTGATTCCAATGCTC had a PBM binding z-score of 5.3.
On the same count and under the same terms, the figure for CAAACTGGGTCACGAAAGGTCAAAGTCGAATGAC is 7.84; for CGTCCAAGGTTAATGCTAGGTCAGTGAAAGCATT it is 4.63; for ACTAGTTGGTCAGTTGAGGTCACACACAATTCGG it is 3.87.
Sequence CAAACTAGGACAAGGTCAAAGTCGGTTTGTGCCA had a PBM binding z-score of 4.2.
Same read-out and setting: then ACTTTCGGGTCAACGAGGTTATAGCACGCGTATA, with 5.69; and ACAGACAGGGGATGAAGGTAACTCAGGCTATCAT, with 0.0982; and AGAATGAGGTTATACGAAGATCAGGGAAGAAAGT, with 1.71.
GCTAGCAGGCCATTTGGGTCACTCAATGACGGGC had a PBM binding z-score of 1.11.
On the same count and under the same terms, then TCATATAGATAAATGCTAGGTGAAAGTCCGATCT, with 0.12.
Same read-out and setting: the figure for TAGCCTAGGTCATTGGGCCTGTATAGTACGCATC is 3.78; for AATGCAGGGTCATCGTAGGCCAGAGTACGCACAG it is 5.5.
Still for that read-out and setting: the figure for CCTTACGGGTCACTGACAGGTTGTAGCATTTGGA is 5.06.

Another experiment has as its system RARg homodimer (NR concentration 270 nM). The description is as above. The procedure, abridged:
as §1
Regarding ACTATTAGTTGAGACGAGGGCAACAGATAGGTTG, the PBM binding z-score amounted to 0.969.
The same measure, in the same setting: the figure for CCTACTGGCCCAAAGGTCATTGATTCCAATGCTC is 4.36.
In turn, CCTATTAGTTGACCATAAGGGCAACAGAAGCTCG yielded a PBM binding z-score of 1.16.
The same measure, in the same setting: then GATACAGGGTTAGCTAGAGGCCAGAGTATGGAAA, with 0.756; and CCTTACGGGTCACTCCAGGTTATAGCGTCGGAGT, with 4.23.
On the same count and under the same terms, then CCTTACGGGTCACTAACAGGTTATAGCATTTGGA, with 4.12.
Same read-out and setting: then TCTAGTAGATCAAGCAGGTTAAGAAAGCCTGAGT, with -0.373; and GCGACTGGGGCATCAGGAGGTTACCATAACTTAA, with 0.983.
As for CCGACTGTGGCAAAGGTTACCATACTCAGTACGA, the PBM binding z-score amounted to 1.17.
CGTCCAAGGTCAAGGTCAGTGCAAGAGACTCGAA returned a PBM binding z-score of 7.95.
The same measure, in the same setting: then CCTACTGGGCCAAAGGTTATTGATTCCAATGCTC, with 0.739.
On the same count and under the same terms, the figure for ATCTCTAGGTAATACTCAGTTCAGTGAAGAACGC is 0.671.
Still for that read-out and setting: the figure for CCTACTGGGCCAAGGGTCATTGATTCCAATGCTC is 3.31; for ATAAGTAGGTTAAGGGTCATTCAGGTTGGTTCGC it is 3.75; for GGAACGAGGGCATTCGACTTGATAGCATGGCGAT it is 1.52.
As for GGAACGAAGGCAAAGTTGATAGCATCTGTCGACG, the PBM binding z-score is -0.151.
Same read-out and setting: then CGACCTAGGTCAAGGACAGTGAATCTCCGCACGC, with 4.69.
In the case of CCGACTGGGGCATAGGTTACCATACTCAGTACGA, the PBM binding z-score is 0.833.
The same measure, in the same setting: the figure for TCATATAGGTATATGCTAGGTGAAAGTCCGATCT is 0.277; for TCTTGTAGATCAAAGTTTAAGAAAGCCGAAGCCT it is 0.307.
On the same count and under the same terms, the figure for CCTATTAGTTGACCAGAAGGGCAACCGAAGCTCG is 0.985.
TCGAGTAGGTTAGGGGCATTAAGAATGGCGTCGA had a PBM binding z-score of 0.269.
For the sequence TCTATTAGTTGAAGGGCAACCAACGAGTCCGTTT, the PBM binding z-score was found to be 0.495.
Still for that read-out and setting: the figure for TAGCCTAGGTCATATCGGGCCAGTATACGCTATA is 3.95.
Sequence TTACCAAGGTGAAGGACGTTGATCCCTCTGTAGA had a PBM binding z-score of 0.524.
On the same count and under the same terms, the figure for AGTCAAAGTTTAGGACGAGGTAACGTAAAGCACG is 1.26; for CGTCCAAGGTCAAAGGGCAGTGAAGAGATGACGG it is 6.29; for CCTACTGGGACAAAGGTCATTGATTCCAATGCTC it is 4.6.
The same measure, in the same setting: the figure for CAAACTGGGTCACGAAAGGTCAAAGTCGAATGAC is 8.05.
Same read-out and setting: then CGTCCAAGGTTAATGCTAGGTCAGTGAAAGCATT, with 2.64; and ACTAGTTGGTCAGTTGAGGTCACACACAATTCGG, with 4.02; and CAAACTAGGACAAGGTCAAAGTCGGTTTGTGCCA, with 3.68.
Sequence ACTTTCGGGTCAACGAGGTTATAGCACGCGTATA showed a PBM binding z-score of 5.44.
Still for that read-out and setting: the figure for ACAGACAGGGGATGAAGGTAACTCAGGCTATCAT is 0.418; for AGAATGAGGTTATACGAAGATCAGGGAAGAAAGT it is 1.
Still for that read-out and setting: then GCTAGCAGGCCATTTGGGTCACTCAATGACGGGC, with 1.55.
The same measure, in the same setting: the figure for TCATATAGATAAATGCTAGGTGAAAGTCCGATCT is 0.317.
TAGCCTAGGTCATTGGGCCTGTATAGTACGCATC registered a PBM binding z-score of 4.29.
On the same count and under the same terms, the figure for AATGCAGGGTCATCGTAGGCCAGAGTACGCACAG is 4.83; for CCTTACGGGTCACTGACAGGTTGTAGCATTTGGA it is 4.23.
